Screening data from PubChem.
An excerpt weighted towards active compounds, which were near 1.3% of everything screened.
SARS 3CLpro inh: SARS-CoV 3CLpro protease inhibition; AID 1706; P0C6X7; inhibition, % at 6 µM; 290,000 tested, 0.14% active; recombinant SARS-CoV 3CLpro, quenched FRET peptide cleavage; in the data active = inhibition above about 12%
Sa RN4220 lethal: kills Staphylococcus aureus RN4220. S. aureus RN4220 growth, OD600, 16 h. inhibition, % (concentration not given with the values). 330,000 tested, 0.33% active; in the data active = inhibition above about 85%
ugtP null kill: compounds lethal to S. aureus RN4220 ugtP deletion mutant; OD600 growth, 16 h; growth inhibition, % (no concentration beside the values); 330,000 tested, 0.54% active; AID 1259309; in the data active = growth inhibition above about 68%
PfHsp40 yeast: rescue of PfHsp40-mediated yeast toxicity; growth rescue, % at 12.5 µM; S. cerevisiae expressing PfHsp40, growth rescue, ATP luminescence; 340,000 tested, 0.68% active; AID 504582; in the data active = growth rescue above about 28%, passing the limit was not always enough; inconclusive = no clear call, values can overlap the other calls;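 also: yeast W303a lacking pdr1 and pdr3 grown in galactose medium; growth measured after three days at 30 °C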
BJeLR lethal: BJeLR cell viability loss; BJeLR (HRASV12) viability, CellTiter-Glo ATP luminescence, 48 h; inhibition, % (concentration not given with the values); 300,000 tested, 0.17% active; AID 1554; in the data active = inhibition above about 50%; inconclusive = no clear call, values can overlap the other calls
Each line names hits and unclear results; the compound was inactive in the other large screens.

O=[N+]([O-])c1ccc(N=Nc2c(Cl)cc(O)cc2Cl)cc1	Sa RN4220 lethal 100, ugtP null kill 99, PfHsp40 yeast 175, BJeLR lethal 102
Cc1c(Cl)c([N+](=O)[O-])nn1CCCC(=O)Nc1sc2c(c1C(N)=O)CCC(C)C2 (stereo unspecified)	none
O=C(Cn1nnc(-c2ccccc2)n1)N/N=C/c1cc([N+](=O)[O-])c(Cl)cc1Cl	none (no result: Sa RN4220 lethal, ugtP null kill)
CCc1ccc2[nH]c(=O)c(C3C(C#N)=C(N)Oc4c3ccc3cccnc43)cc2c1 (stereo unspecified)	PfHsp40 yeast 80.5
CC(C)(C)CC(=O)O/N=C(\N)c1ccccn1	PfHsp40 yeast 72
O=C(O)c1cn(C2CC2)c2cc(N3CCN(S(=O)(=O)c4ccc5c(c4)OCCO5)CC3)c(F)cc2c1=O	Sa RN4220 lethal 99, ugtP null kill 100
CC(C)(C)P(=O)(NCc1ccccc1)c1ccccc1 (stereo unspecified)	PfHsp40 yeast 53 (no result: BJeLR lethal)
O=C(CS(=O)c1ccccc1[N+](=O)[O-])Oc1ccc(Br)cc1 (stereo unspecified)	PfHsp40 yeast 68
O=C(Cn1nc2ccccc2n1)NN=Cc1cc([N+](=O)[O-])ccc1O	Sa RN4220 lethal 95, ugtP null kill 88 (no result: SARS 3CLpro inh, PfHsp40 yeast, BJeLR lethal)
N/C(Cc1cccc2ccccc12)=N\OC(=O)c1ccc(Br)o1	none (no result: Sa RN4220 lethal, ugtP null kill, PfHsp40 yeast, BJeLR lethal)
Clc1ccc2c(NN=Cc3cccc(Br)c3)ccnc2c1	Sa RN4220 lethal 100.6, ugtP null kill 100.7 (no result: SARS 3CLpro inh, PfHsp40 yeast, BJeLR lethal)
COc1ccc(-c2ccc(C#N)c(SCC(=O)NCCc3ccccc3)n2)cc1OC	none (no result: BJeLR lethal)
CCOc1ccc(NC(=O)CSc2nnc(C)n2C2CC2)cc1S(=O)(=O)N1CCCC1	none (no result: SARS 3CLpro inh, BJeLR lethal)
O=C(O)c1cccc(-c2ccc(C=NNc3nn[nH]n3)o2)c1	none (no result: SARS 3CLpro inh, PfHsp40 yeast, BJeLR lethal)
CCC(C)Sc1ccc(-c2nc3ccccn3c2NCc2ccccc2)cc1OC (stereo unspecified)	PfHsp40 yeast 89 (no result: SARS 3CLpro inh, BJeLR lethal)
O=S(=O)(c1cccc(Cl)c1)N1CCN(S(=O)(=O)c2ccc3c(c2)OCCO3)CC1	PfHsp40 yeast 43 (no result: SARS 3CLpro inh, BJeLR lethal)
CCCc1ccc(Oc2c(-c3ccc(O)c(C)c3O)n[nH]c2C)cc1	ugtP null kill 96.9
COC(=O)Cc1c(O)ccn(Cc2ccc(Cl)c(Cl)c2)c1=O	none
O=C1c2ccccc2NC(c2ccc([N+](=O)[O-])cc2)N1O (stereo unspecified)	PfHsp40 yeast 37
COc1ccc2[nH]c(=O)c(CN(CCc3ccccc3)Cc3nnnn3CC3CCCO3)cc2c1 (stereo unspecified)	none
CC(C)(C)c1ccc(OCc2ccc(C(=O)NN=Cc3ccc(O)c(O)c3)cc2)cc1	ugtP null kill 94 (no result: SARS 3CLpro inh, PfHsp40 yeast, BJeLR lethal)
O=C1/C(=C/c2cccs2)SC(=S)N1NS(=O)(=O)c1ccccc1	PfHsp40 yeast 222
O=C(CCSc1ccccc1)NC(=O)COC(=O)C1CCCCC1	none
Cc1cccc(NC(=O)c2ccccc2O)c1C	PfHsp40 yeast 57
CCOc1ccc(-n2c(C)cc(C(=O)NS(=O)(=O)c3ccc(C)cc3)c2C)cc1	ugtP null kill 92.2
Cc1ccc(-c2[nH]nc(N)c2N=Nc2cccc(Cl)c2C)cc1	ugtP null kill 99 (no result: BJeLR lethal)
CC1CCCCC1NC(=O)c1cc2ccccc2o1 (stereo unspecified)	none
c1ccc(-c2nnc(-c3ccncc3)nc2-c2ccccc2)cc1	none
Cc1ccc(C(=O)COC(=O)C(C)N2C(=O)C3C4C=CC(C4)C3C2=O)cc1C (stereo unspecified)	none
Cc1nn(-c2ccc(Cl)cc2)c(=O)c2ccccc12	none
CSc1nc2ccc(NC(=O)c3ccco3)cc2s1	none
COc1ccc(-c2nc(N3CCCCCC3)sc2C(=O)c2ccccc2)cc1	none
O=C(N/N=C/c1cc(Br)cc(Cl)c1O)c1ccc2c(c1)OCO2	PfHsp40 yeast 257 (no result: SARS 3CLpro inh, Sa RN4220 lethal, ugtP null kill)
CCCCCC(=O)N/N=C(\C)c1ccc(NC(=O)c2ccco2)cc1	PfHsp40 yeast 58.6 (no result: Sa RN4220 lethal, ugtP null kill)
O=C(CCNC(=O)Cn1cnc2ccccc2c1=O)NCC1COc2ccccc2O1 (stereo unspecified)	none
CC(=NNc1nc2ccccc2s1)c1ccncn1	PfHsp40 yeast 150 (no result: SARS 3CLpro inh, Sa RN4220 lethal, ugtP null kill, BJeLR lethal)
Cc1cc2c(cc1C)CSC(c1c(O)ccc3ccccc13)SC2	PfHsp40 yeast 160
CCCCN=C[C@]12CCC(O)CC1(O)CCC1[C@@H]2CC[C@]2(C)[C@H](C3C=CC(=O)O3)CCC12O (stereo partly specified)	BJeLR lethal 68
O=C(CCN1C(=O)C2CCCCC2C1=O)Nc1nc2c(F)cc(F)cc2s1 (stereo unspecified)	none (no result: SARS 3CLpro inh, BJeLR lethal)
CN(c1ccc(C(=O)NCc2ccco2)cc1)S(C)(=O)=O	none
COCCCn1c(C(=O)NCCN2CCOCC2)cc2c(=O)n3ccccc3nc21	PfHsp40 yeast 44
Cc1ccccc1N=C(NOCc1ccc(Cl)cc1Cl)c1nonc1N	none
CN1C(=O)C2(C(C#N)=C(N)Oc3n[nH]c(-c4ccc(Cl)cc4)c32)c2ccccc21 (stereo unspecified)	Sa RN4220 lethal 98
COc1ccc(O)c(/C=N/NC(=O)c2ccc(CSc3nc(C)cc(C)n3)cc2)c1	PfHsp40 yeast 52 (no result: Sa RN4220 lethal, ugtP null kill)
Cc1c(C(=O)NCCSCc2c(F)cccc2Cl)cnn1-c1ccc(Cl)cc1	PfHsp40 yeast 132 (no result: Sa RN4220 lethal, ugtP null kill)
O=C(Nc1ccccc1Cc1ccccc1)c1ccccc1NS(=O)(=O)c1ccc(Cl)s1	none (no result: Sa RN4220 lethal, ugtP null kill)
CC(C)CC(=O)NC(=S)Nc1ccc(NC(=O)c2cccs2)cc1	ugtP null kill 83
COC(=O)c1ccc(NC(=O)COC(=O)CSc2nc(C)cc(C)n2)cc1	none
O=C(/C=C/c1ccco1)NC(=S)Nc1cc(C(F)(F)F)ccc1N1CCOCC1	none (no result: Sa RN4220 lethal, ugtP null kill)
O=C(CN1C(=O)C(=O)c2ccccc21)NCCc1ccccc1	none
CCCc1ccc2oc(C(=O)NCCc3nc(C(=O)OCC)cs3)c(C)c2c1	PfHsp40 yeast 40
Cc1ccc(S(=O)(=O)/N=C2\C=C(Nc3cccc(C(=O)O)c3)C(=O)c3ccccc32)c(C)c1	none (no result: Sa RN4220 lethal, ugtP null kill)
COc1ccc([C@@H]2CC=C(C(=O)O)CN2S(=O)(=O)c2ccc(Cl)cc2)cc1	none (no result: SARS 3CLpro inh, Sa RN4220 lethal, ugtP null kill, BJeLR lethal)
Cn1ccsc1=NC(=O)c1ccc(=O)[nH]c1	none
Cc1cc(C(=O)Cn2cncn2)c(C)n1CCc1ccc(F)cc1	none
CCCCCCOC(=O)CCn1[nH]c(=O)c2ccccc2c1=O	PfHsp40 yeast 136
Cc1cnnn1-c1ccc(C(=O)CCl)cc1	Sa RN4220 lethal 98, ugtP null kill 98
O=C1c2ccccc2NC(c2ccc(-c3ccc(C(F)(F)F)cc3)o2)N1O (stereo unspecified)	PfHsp40 yeast 279 (no result: SARS 3CLpro inh, BJeLR lethal)
COc1cccc(C(=O)Nc2nnc(-c3ccccc3)s2)c1OC	none
NS(=O)(=O)c1ccc(NC(=S)NC(=O)/C=C/c2cccs2)cc1	ugtP null kill active
Cc1nc(NC(C)C(=O)O)c2nc(C)oc2n1 (stereo unspecified)	none
CC(NC(=O)CN1CCN(c2ncccn2)CC1)c1ccc(F)cc1 (stereo unspecified)	none
CCN(CC(=O)Nc1ccc(NC(C)=O)cc1)C(=O)C1CCC1	none (no result: SARS 3CLpro inh)
CCOC(=O)CN1C(=O)C2(C(C#N)=C(N)Oc3ccccc32)C(C(=O)OC)=C1C (stereo unspecified)	none
O=C(NCC(=O)N1CCCCCCC1)c1cccc([N+](=O)[O-])c1	none (no result: SARS 3CLpro inh, BJeLR lethal)
Cc1cc(N2CCCCC2)nc(-c2ccc(Br)cc2)n1	ugtP null kill 87
CN(CC(=O)Nc1ccccc1)CC(=O)Nc1ccccc1Cl	none
O=C(NNC(=O)C1[C@H]2CCCC[C@@H]12)NC1CCCCC1 (stereo partly specified)	none
O=C(Oc1ccc(Cl)c2cccnc12)c1cccc([N+](=O)[O-])c1	none
O=C(NC(Cc1c[nH]c2ccccc12)C(=O)Nc1ccc(OC(F)(F)F)cc1)c1cccs1 (stereo unspecified)	none
O=C1NC(=O)C(=Cc2ccc(Cl)cc2Cl)S1	Sa RN4220 lethal 91, ugtP null kill 93, PfHsp40 yeast inconclusive (no result: SARS 3CLpro inh, BJeLR lethal)
